# Test results reported in the supplement of paper PMC8728848.
# This is one part of a sample in which the strongest signals are shown more often than they occur.
# B1: rCnSL-proA (Clitocybe nebularis) (protein)
# chain: AAFFSLVVLLALLPFGIHASALPSTELTPRVNPNLPGPNDVFVGFRGTNNIVGAIYEKDGIKDTPLNNGADAEMGPGSYITDGLFTARIFASGSAGNNPGTTATVCKIYASGVQWRGAPKGYIPVAYFGNGPTAEQRRQTYLRTLGLPGTAIRFGNLNTNPGQGPTAPRQMVVPPGPLRSLLKASCFPAADTRLPQTLHYFEKRVDWNIITAADSQTWGH
# Experiments:
# Assay in all cases: glycan array binding signal (z-score within array); higher = stronger binding
# Conditions in all cases: glycan notation: IUPAC condensed, linker removed
# Fuc(a1-2)Gal(b1-3)GalNAc = molecular target: Fuc(a1-2)Gal(b1-3)GalNAc
# Method in brief: (§1)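 Arrays were curated from the Consortium for Functional Glycomics database, 3228 in total, and kept only where the protein sequence was available. Binding is expressed as a within-array Z-score. This score was averaged across arrays of the same protein sequence at different concentrations or buffers and across linkers, and negative values can be read as non-binding.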
# Fuc(a1-2)Gal(b1-3)GlcNAc = molecular target: Fuc(a1-2)Gal(b1-3)GlcNAc
# Method in brief: as §1
# [1] = molecular target: Fuc(a1-2)Gal(b1-3)[Fuc(a1-4)]GlcNAc(b1-2)Man(a1-3)[Fuc(a1-2)Gal(b1-3)[Fuc(a1-4)]GlcNAc(b1-2)Man(a1-3)]Man(b1-4)GlcNAc(b1-4)GlcNAc
# Method in brief: as §1
# [2] = molecular target: Fuc(a1-2)Gal(b1-3)[Fuc(a1-4)]GlcNAc(b1-3)[Fuc(a1-3)[Gal(b1-4)]GlcNAc(b1-6)]Gal(b1-4)Glc
# Method in brief: as §1
# Fuc(a1-2)Gal(b1-4)Glc = molecular target: Fuc(a1-2)Gal(b1-4)Glc
# Method in brief: as §1
# [3] = molecular target: Fuc(a1-2)Gal(b1-4)[Fuc(a1-3)]GlcNAc(b1-3)[Neu5Ac(a2-6)Gal(b1-4)GlcNAc(b1-6)]Gal(b1-4)Glc
# Method in brief: as §1
# [4] = molecular target: Fuc(a1-2)Gal6S(b1-4)Glc6S
# Method in brief: as §1
# [5] = molecular target: Fuc(a1-2)[Gal(a1-3)]Gal(b1-3)GalNAc(b1-3)Gal(a1-4)Gal(b1-4)Glc
# Method in brief: as §1
# [6] = molecular target: Fuc(a1-2)[Gal(a1-4)]Gal(b1-4)GlcNAc
# Method in brief: as §1
# [7] = molecular target: Fuc(a1-2)[GalNAc(a1-3)]Gal(b1-3)GlcNAc
# Method in brief: as §1
# [8] = molecular target: Fuc(a1-2)[GalNAc(a1-3)]Gal(b1-4)GlcNAc
# Method in brief: as §1
# [9] = molecular target: Fuc(a1-2)[GalNAc(a1-3)]Gal(b1-4)GlcNAc(b1-2)Man
# Method in brief: as §1
# [10] = molecular target: Fuc(a1-3)[Gal(b1-4)]GlcNAc(b1-6)GalNAc
# Method in brief: as §1
# [11] = molecular target: Fuc(a1-3)[Gal(b1-4)]GlcNAc6S
# Method in brief: as §1
# [12] = molecular target: Gal(a1-3)Gal(b1-4)GlcNAc(b1-3)GalNAc
# Method in brief: as §1
# [13] = molecular target: Gal(a1-3)Gal(b1-4)[Fuc(a1-3)]GlcNAc(b1-2)Man(a1-3)[Gal(a1-3)Gal(b1-4)[Fuc(a1-3)]GlcNAc(b1-2)Man(a1-6)]Man(b1-4)GlcNAc(b1-4)GlcNAc
# Method in brief: as §1
# Gal(a1-4)Gal(b1-4)Glc = molecular target: Gal(a1-4)Gal(b1-4)Glc
# Method in brief: as §1
# [14] = molecular target: Gal(b1-3)GlcNAc(b1-3)Gal(b1-4)Glc
# Method in brief: as §1
# [15] = molecular target: Gal(b1-3)GlcNAc(b1-3)Gal(b1-4)[Fuc(a1-3)]GlcNAc(b1-6)[Gal(b1-3)GlcNAc(b1-3)]Gal(b1-4)Glc
# Method in brief: as §1
# [16] = molecular target: Gal(b1-3)[Neu5Ac(a2-6)]GlcNAc(b1-4)Gal(b1-4)Glc
# Method in brief: as §1
# [17] = molecular target: Gal(b1-4)GlcNAc(a1-6)Gal(b1-4)GlcNAc
# Method in brief: as §1
# [18] = molecular target: Gal(b1-4)GlcNAc(b1-2)[Gal(b1-4)GlcNAc(b1-4)]Man(a1-3)[Gal(b1-4)GlcNAc(b1-2)Man(a1-6)]Man(b1-4)GlcNAc(b1-4)GlcNAc
# Method in brief: as §1
# [19] = molecular target: Gal(b1-4)GlcNAc(b1-3)Gal(b1-4)GlcNAc(b1-2)Man(a1-3)[Gal(b1-4)GlcNAc(b1-3)Gal(b1-4)GlcNAc(b1-2)Man(a1-6)]Man(b1-4)GlcNAc(b1-4)GlcNAc
# Method in brief: as §1
# [20] = molecular target: Gal(b1-4)GlcNAc(b1-3)Gal(b1-4)GlcNAc(b1-3)Gal(b1-4)GlcNAc(b1-2)Man(a1-3)[Gal(b1-4)GlcNAc(b1-3)Gal(b1-4)GlcNAc(b1-3)Gal(b1-4)GlcNAc(b1-2)Man(a1-6)]Man(b1-4)GlcNAc(b1-4)GlcNAc
# Method in brief: as §1
# [21] = molecular target: Gal(b1-4)GlcNAc(b1-3)Gal(b1-4)GlcNAc(b1-3)Gal(b1-4)GlcNAc(b1-2)[Gal(b1-4)GlcNAc(b1-3)Gal(b1-4)GlcNAc(b1-3)Gal(b1-4)GlcNAc(b1-6)]Man(a1-6)[Gal(b1-4)GlcNAc(b1-3)Gal(b1-4)GlcNAc(b1-3)Gal(b1-4)GlcNAc(b1-2)Man(a1-3)]Man(b1-4)GlcNAc(b1-4)[Fuc(a1-6)]GlcNAc
# Method in brief: as §1
# [22] = molecular target: Gal(b1-4)GlcNAc(b1-3)Gal(b1-4)GlcNAc(b1-3)Gal(b1-4)GlcNAc(b1-3)Gal(b1-4)GlcNAc(b1-2)[Gal(b1-4)GlcNAc(b1-3)Gal(b1-4)GlcNAc(b1-3)Gal(b1-4)GlcNAc(b1-3)Gal(b1-4)GlcNAc(b1-6)]Man(a1-6)[Gal(b1-4)GlcNAc(b1-3)Gal(b1-4)GlcNAc(b1-3)Gal(b1-4)GlcNAc(b1-3)Gal(b1-4)GlcNAc(b1-2)Man(a1-3)]Man(b1-4)GlcNAc(b1-4)[Fuc(a1-6)]GlcNAc
# Method in brief: as §1
# [23] = molecular target: Gal(b1-4)GlcNAc(b1-3)Gal(b1-4)GlcNAc(b1-3)Gal(b1-4)GlcNAc(b1-3)Gal(b1-4)GlcNAc(b1-3)Gal(b1-4)GlcNAc(b1-2)[Gal(b1-4)GlcNAc(b1-3)Gal(b1-4)GlcNAc(b1-3)Gal(b1-4)GlcNAc(b1-3)Gal(b1-4)GlcNAc(b1-3)Gal(b1-4)GlcNAc(b1-6)]Man(a1-6)[Gal(b1-4)GlcNAc(b1-3)Gal(b1-4)GlcNAc(b1-3)Gal(b1-4)GlcNAc(b1-3)Gal(b1-4)GlcNAc(b1-3)Gal(b1-4)GlcNAc(b1-2)Man(a1-3)]Man(b1-4)GlcNAc(b1-4)[Fuc(a1-6)]GlcNAc
# Method in brief: as §1
binder,measurement,setting,value
B1,glycan array binding signal (z-score),Fuc(a1-2)Gal(b1-3)GalNAc,-0.318
same,glycan array binding signal (z-score),Fuc(a1-2)Gal(b1-3)GlcNAc,-0.622
same,glycan array binding signal (z-score),[1],6
same,glycan array binding signal (z-score),[2],-0.573
same,glycan array binding signal (z-score),Fuc(a1-2)Gal(b1-4)Glc,-0.272
same,glycan array binding signal (z-score),[3],-0.085
same,glycan array binding signal (z-score),[4],-0.281
same,glycan array binding signal (z-score),[5],-0.278
same,glycan array binding signal (z-score),[6],0.128
same,glycan array binding signal (z-score),[7],0.497
same,glycan array binding signal (z-score),[8],-0.387
same,glycan array binding signal (z-score),[9],-0.723
same,glycan array binding signal (z-score),[10],0.153
same,glycan array binding signal (z-score),[11],0.115
same,glycan array binding signal (z-score),[12],-0.161
same,glycan array binding signal (z-score),[13],3.75
same,glycan array binding signal (z-score),Gal(a1-4)Gal(b1-4)Glc,-0.307
same,glycan array binding signal (z-score),[14],-0.329
same,glycan array binding signal (z-score),[15],0.293
same,glycan array binding signal (z-score),[16],-0.459
same,glycan array binding signal (z-score),[17],3.94
same,glycan array binding signal (z-score),[18],0.465
same,glycan array binding signal (z-score),[19],5.99
same,glycan array binding signal (z-score),[20],4.45
same,glycan array binding signal (z-score),[21],4.11
same,glycan array binding signal (z-score),[22],4.64
same,glycan array binding signal (z-score),[23],3.94
